This is an account of results in PubChem BioAssay (Tox21).

Inconclusive results are not listed. Values without a mark were called inactive. Activity calls are given as the source filed them. The call rests on the fitted dose curve; in most records, active means well fitted activation curve with a large enough effect in the repeat runs; inconclusive means weak or mixed curves; inactive means flat fitted curve, though single readings scatter.
On the % scale 0 is the no-effect control and ±100 the full control effect; potency means the concentration at half of the fitted maximal effect.

The test can be described thus: A CellTox Green Cytotoxicity Assay to monitor cytotoxicity in HEK293 cells - 8 hour (AID 1224884). Further: nearly all actives have a fitted effect of over 35% in size. Particulars: CellTox Green fluorescence; series mostly up to 76.8 µM; cytotoxicity increase: at the top concentration. From the text: National Center for Advancing Translational Sciences [NCATS]
NIH Chemical Genomics Center [NCGC]
U.S. Environmental Protection Agency [EPA]
National Institutes of Environmental Health Sciences [NIEHS]
National Toxicology Program [NTP]
Cell-based models are critical for drug discovery. Determining the natural cytotoxic effects resulting from test compounds is an essential research activity. A CellTox Green Cytotoxicity Assay to monitor cytotoxicity in real time of continues cell culture during 40 hours of the compound treatment was used to screen Tox21 10K library compounds in Hek293 cells. CellTox Green Cytotoxicity Assay is a nonlytic, homogeneous, biofluorescent method to measure cytotoxicity in cell culture after experimental manipulation. The assay system uses a proprietary asymmetric cyanine dye that is excluded from viable cells but preferentially stains the dead cell's DNA. […] Viable cells produce no appreciable increases in fluorescence. Therefore, the fluorescence signal produced by the binding interaction with dead cell DNA is proportional to cytotoxicity.
The mixture of Hek293 cell suspension and reagents were dispensed at 600cells/6 ul/well in 1536-well tissue culture treated black solid bottom plates using a Multidrop dispenser. After the assay plates were incubated at a 37 C/5% CO2 incubator for 5 hours, 23 nL of compounds dissolved in DMSO, positive and negative controls was transferred to the assay plate by a pintool work station. The plates were incubated at 37 C for 40 hours. The fluorescence intensity were measured at 0h, 8h, 16h, 24h, 32h and 40h time points using ViewLux plate reader during compound treatment.
As to `CC(=O)c1ccc[nH]1`, the “cytotoxicity increase” value is 11.5%.
Still for that read-out and setting: the figure for `CCN(CC)c1ccc(C(=C2C=CC(=[N+](CC)CC)C=C2)c2ccc(S(=O)(=O)O)cc2S(=O)(=O)[O-])cc1` is -32.7%; for `O=S(=O)(Cl)c1c(Cl)cccc1Cl` it is 10.6%.
Still for that read-out and setting: for `C=CCOC(=O)COCCC(C)C` the value was -12.6%; for `COc1ccc(C2C(=O)c3ccccc3C2=O)cc1`, -8.93% [at 35.3 µM].
Consider `CC1CCC(C(C)CS)CC1S` (stereo not given), for which the Potency is 49 µM (active).
On to `CCOC(=O)Oc1ccc(CCNC(=O)[C@H](CCSC)NC(C)=O)cc1OC(=O)OCC`, for which the “cytotoxicity increase” value was -0.761% [at 35.3 µM].
Same read-out and setting: the figure for `COc1ccc(CCN(C)CCCN2CCc3cc(OC)c(OC)cc3CC2=O)cc1OC` is 18% [at 35.3 µM]; for `COC(=O)Nc1nc2ccc(C(=O)C3CC3)cc2[nH]1` it is 1.86% [at 35.3 µM].
`CCN(Cc1cccc(S(=O)(=O)O)c1)c1ccc(C(=C2C=CC(=[N+](CC)Cc3cccc(S(=O)(=O)O)c3)C=C2)c2ccc(O)cc2S(=O)(=O)[O-])cc1`: the “cytotoxicity increase” value is 9.69% [at 35.3 µM].
Still for that read-out and setting: the figure for `CCN(CC)CC(=O)Nc1c(C)cccc1C(=O)OC` is -10.6% [at 35.3 µM]; for `COC(CC(C)CCCC(C)(C)O)OC` (stereo not given) it is -5.92%.
Take `C1=CCC2CC=CC2C1` (stereo not given): the “cytotoxicity increase” value was -5.73%.
On the same count and under the same terms, for `C=C(C)C(=O)OCCC(F)(F)C(F)(F)C(F)(F)C(F)(F)C(F)(F)C(F)(F)F` the value was -14.1%.
On the same count and under the same terms, the figure for `CC1CCc2nccnc21` (stereo not given) is 8.06%; for `CC[C@H]1OC(=O)[C@H](C)[C@@H](O[C@H]2C[C@@](C)(OC)[C@@H](O)[C@H](C)O2)[C@H](C)[C@@H](O[C@@H]2O[C@H](C)C[C@H](N(C)C)[C@H]2O)[C@](C)(O)C[C@@H](C)C(=O)[C@H](C)[C@@H](O)[C@]1(C)O` it is -4.84% [at 35.3 µM].
Same read-out and setting: for `Nc1ccc(F)cc1` the value was -5.06%; for `CCCCCC`, -11.9%.
`CC(=O)OCCC(C)CC(C)(C)C` (stereo not given): the “cytotoxicity increase” value was -0.717%.
The same measure, in the same setting: the figure for `CC(C)(C)C(O)/C=C/c1ccc2c(c1)OCO2` (stereo not given) is 8.5% [at 35.3 µM].
The same measure, in the same setting: for `O=C1[C@@H]2[C@H]3CC[C@H](C3)[C@@H]2C(=O)N1CCCCN1CCN(c2ncccn2)CC1` the value was -5.73% [at 35.3 µM]; for `FC(F)(F)C(F)(F)C(F)(F)C(F)(F)CCI`, -2.44% [at 35.3 µM]; for `O=C(O)CNC(=O)c1ccccc1I`, 0.516% [at 35.3 µM].
Still for that read-out and setting: the figure for `Cc1c(C2(c3cc(Br)c(O)c(Br)c3C)OS(=O)(=O)c3ccccc32)cc(Br)c(O)c1Br` is -18.2%; for `O=C(c1ccccc1)c1ccc(O)cc1` it is 17.3%; for `CCOC(=O)C(C)O` (stereo not given) it is 4.69%.
For `CC(=O)OCC(=O)[C@@]1(OC(C)=O)[C@@H](C)C[C@H]2[C@@H]3C[C@H](F)C4=CC(=O)C=C[C@]4(C)[C@@]3(F)[C@@H](O)C[C@@]21C`, the “cytotoxicity increase” value was -5.06% [at 35.3 µM].
With `O=[N+]([O-])c1ccc2ncccc2c1`, the “cytotoxicity increase” value is 29.7%.
Regarding `CCc1ccc(C)cc1`, the “cytotoxicity increase” value is -2.68%.
On the same count and under the same terms, the figure for `CCCC(=O)OC(=O)CCC` is -2.21%; for `CCCCCCC(CO)CCCC` (stereo not given) it is -10.7%; for `Cc1ccc2c(c1)CCCN2` it is -7.67%.
The same measure, in the same setting: the figure for `O=C(O)/C=C/c1ccc(O)c(O)c1` is -10%; for `CCC(Cl)CC(Cl)C(Cl)C(Cl)C(Cl)C(C)Cl` (stereo not given) it is 24.2% [at 15.8 µM].
The same measure, in the same setting: for `Nc1cccc2c(N)cccc12` the value was 19.3%; for `COc1cc(NCc2ccc3nc(N)nc(N)c3c2C)cc(OC)c1OC`, 6.41% [at 35.3 µM]; for `Oc1cccc2[nH]ccc12`, 5.65% [at 35.3 µM].
For the compound `CC(C)c1ccc(C(=O)N=C(N)N)cc1S(C)(=O)=O`, the “cytotoxicity increase” value is -2.68% [at 35.3 µM].
For `Cc1cc(CCCOc2c(C)cc(-c3noc(C(F)(F)F)n3)cc2C)on1`, the “cytotoxicity increase” value was -26.9% [at 35.3 µM].
On the same count and under the same terms, the figure for `O=C(O)CCC(=O)c1ccc(-c2ccccc2)cc1` is -12.6% [at 35.3 µM].
